Screening results as filed in PubChem.
VP16 counter: VP16 counterscreen qHTS for inhibitors of ROR gamma transcriptional activity; Drosophila S2 Gal4-VP16 UAS-luciferase, luminescence, 20 h; Potency, µM (doses to about 53.6 µM), inactives show top-dose activity, negative = inhibition, actives largely listed as inhibitors; 310,000 tested, 3.5% active; AID 2546, 2010;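 note: Gal4-VP16 expression switched on by copper sulfate through the metallothionein promoter; potency is the fitted concentration of half-maximal effect; nearly all actives have a fitted effect of over 50% in size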
RORgamma inh: qHTS for inhibitors of ROR gamma transcriptional activity. Nuclear receptor ROR-gamma (Mus musculus), P51450. Drosophila S2 Gal4-RORgamma UAS-luciferase reporter, 20 h. Potency, µM (doses to about 53.6 µM), without a hit: top-dose activity change, negative = inhibition, hits mostly inhibitors. 310,000 tested, 5.4% active. AID 2551, 2010; note: potency is the fitted concentration of half-maximal effect; nearly all actives have a fitted effect of over 60% in size
Target sequence (P51450 whole entry, looked up, the tested form may be a part): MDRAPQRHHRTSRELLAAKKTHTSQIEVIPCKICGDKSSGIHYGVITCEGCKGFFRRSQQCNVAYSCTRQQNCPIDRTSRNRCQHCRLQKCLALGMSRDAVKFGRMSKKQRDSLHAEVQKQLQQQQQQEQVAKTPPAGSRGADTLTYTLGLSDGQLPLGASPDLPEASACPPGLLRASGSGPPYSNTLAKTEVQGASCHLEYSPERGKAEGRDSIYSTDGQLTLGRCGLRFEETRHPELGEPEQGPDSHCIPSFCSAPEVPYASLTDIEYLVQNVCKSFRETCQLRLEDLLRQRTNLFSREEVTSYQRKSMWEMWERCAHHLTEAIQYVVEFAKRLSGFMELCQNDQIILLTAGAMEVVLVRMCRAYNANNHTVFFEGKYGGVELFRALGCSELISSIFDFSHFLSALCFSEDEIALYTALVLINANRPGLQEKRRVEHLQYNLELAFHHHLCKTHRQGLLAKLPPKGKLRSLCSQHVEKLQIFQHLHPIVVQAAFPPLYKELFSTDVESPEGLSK
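Schneider cells (Drosophila), stable Gal4 DBD–ROR gamma + UAS-luc; 1 hr cmpd preincubation; Cu2+ induction 700 uM final; 20 hr ambient; luminescence.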
ELG1 DNA repair: qHTS screen for small molecules that inhibit ELG1-dependent DNA repair in human embryonic kidney (HEK293T) cells expressing luciferase-tagged ELG1 | Potency, µM (doses to about 46.1 µM), inactives show at the top dose activity change, negative = inhibition, usual class: inhibitors | HEK293T ELG1-luciferase reporter, luminescence, 16 h; DNA damage induced by 5-fluorouridine | 330,000 tested, 2.3% active; note: potency is the fitted concentration of half-maximal effect; nearly all actives have a fitted effect of over 55% in size
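Step one: seed 2,000 cells per well. Step two: pin-transfer compound or DMSO alongside 5-fluorouridine. Step three: incubate 16 hr, 37 °C, 5% CO2. Step four: add ONE-Glo, wait 30 min, read luminescence.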
DT40 TDP1 no CPT: qHTS for Inhibitors of human tyrosyl-DNA phosphodiesterase 1 (TDP1): qHTS in cells in absence of CPT; DT40 Tdp1-/- hTDP1 cells, no CPT, ATP luminescence, 48 h; Potency, µM (doses to about 46.2 µM), without a hit: at the top dose activity change, negative = growth inhibition, most hits filed as inhibitors; 420,000 tested, 15% active; note: potency is the fitted concentration of half-maximal effect; nearly all actives have a fitted effect of over 55% in size
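Seeded 400 DT40-hTDP1 cells/well (vehicle DMSO, no 20 nM CPT); pinned compounds; ≥48 hr at 37 °C; CellTiter-Glo luminescence as viability measure.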
IL-1B inflam inh: qHTS for Inhibitors of Inflammasome Signaling: IL-1-beta AlphaLISA Primary Screen; THP-1 LPS/ATP IL-1B secretion, AlphaLISA, 16 h; stronger effect = lower value; activity change, % at 57.5 µM; 360,000 tested, 4.7% active; AID 743279, 2014; in the data active = activity change below about -50%; inconclusive = mostly about -30% to -49%
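THP-1 cells pretreated 1 hr with compounds (up to 57.5 uM final), then stimulated with LPS (250 ng/mL final) plus ATP (1.25 mM final); secreted IL-1B measured by AlphaLISA after 16 hr, decreased signal indicating inhibition.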
DT40 TDP1 CPT: qHTS for Inhibitors of human tyrosyl-DNA phosphodiesterase 1 (TDP1): qHTS in cells in presence of CPT. chicken DT40 Tdp1-/-;hTDP1 cells + 20 nM CPT, ATP luminescence, 48 h. Potency, µM (doses to about 46.2 µM), for inactives: at the top dose activity change, negative = growth inhibition, usual class: inhibitors. 420,000 tested, 12% active; note: potency is the fitted concentration of half-maximal effect; nearly all actives have a fitted effect of over 55% in size
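Chicken DT40 Tdp1-/- cells complemented with human TDP1, 400 cells/well, exposed to compounds plus 20 nM camptothecin for at least 48 h at 37 C; viability read as ATP content by CellTiter-Glo luminescence.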
Numbers without * were called inactive; ? = inconclusive; . = no result given; [ ] = remark or other dose. Most compounds without a hit are left out; they make up all but 21% or so of the library. Unless noted, calls come from the whole dose curve; as a rule, active = well fitted curve in the direction sought with a large enough effect; inconclusive = small, poorly fitted or top-dose-only effect, or another doubt; inactive = no such curve, though single readings can be large; an effect the other way counts as inactive or inconclusive. % is set by controls: 0 for no effect and ±100 for the full control effect.

SMILES | VP16 counter | RORgamma inh | ELG1 DNA repair | DT40 TDP1 no CPT | IL-1B inflam inh | DT40 TDP1 CPT
CCCCC1Cc2[nH]c(=S)[nH]c(=O)c2C(c2ccc(C(C)C)cc2)O1 (stereo unspecified) | . | . | . | 23µM* | 0 | 16µM*
O=C(c1ccc(F)cc1)N1CCN(c2ccc([N+](=O)[O-])c(N3CCCCC3)c2)CC1 | -2% | 32% | ? | 23µM* | -23 | ?
CC(C)(C)c1nnc(NC(=O)c2cccs2)s1 | ? | 18µM* | ? | -12% | -6 | -25%
CC1=C(C(=O)N(C)C)CC(CC(=O)NC2CCCC2)C(=O)N1CCC1=CCCCC1 (stereo unspecified) | . | . | . | -25% | 8 | -2%
CCCc1ccc(C(C)NC(=S)NC2CCCCC2)cc1 (stereo unspecified) | 3.5µM* | 2.5µM* | -14% | ? | 0 | ?
COc1ccc(-c2cn(CCc3c[nH]c4ccccc34)nn2)cc1 | 12% | ? | 3% | 10µM* | -18 | 11µM*
CCNC(=S)NCc1ccc2[nH]c(C)cc2c1 | 10% | ? | 11% | -14% | -25 | -10%
COc1ccc(-c2csc(NC(=O)CSCc3c(C)noc3C)n2)cc1OC | -2% | -8% | 12µM* | 9.2µM* | ? | ?
O=C(N/N=C/c1ccccc1)NC1CCCCC1 | -11% | 42% | ? | ? | -4 | ?
O=C(Cl)COCc1ccccc1 | -1% | -14% | . | . | . | .
OC(CNCc1ccc(Cl)cc1)(c1ccccc1)c1ccc(F)cc1 (stereo unspecified) | 11µM* | ? | -23% | 23µM* | -67* | ?
CO[C@H]1C=CO[C@@]2(C)Oc3c(C)c(O)c4c(O)c(c5c(nc6cc(C)ccn65)c4c3C2=O)NC(=O)C(C)=CC=C[C@H](C)[C@H](O)[C@@H](C)[C@@H](O)[C@@H](C)[C@H](OC(C)=O)[C@@H]1C | -10% | 0% | . | . | . | .
COc1ccc(N(C)S(=O)(=O)c2cccc(C(=O)Nc3ccc(OC)nc3)c2)cc1 | 5% | ? | 18µM* | . | . | .
Cc1nn(CC(=O)N2CCN(c3cccc(Cl)c3)CC2)c(=O)c2c1sc1ccccc12 | . | . | . | -1% | . | -27%
CC1=CC(C)(C)N2C(=O)C3(C(C#N)=C(N)Oc4cc(O)ccc43)c3c(C)c(C)cc1c32 (stereo unspecified) | -12% | 2.8µM* | 2% | ? | -73* | ?
Cc1ccc(/C=N/NC(=O)C(=O)N/N=C/c2ccc(C)o2)o1 | -1% | -2% | 17% | 2% | -2 | 1%
CS(=O)(=O)N1CCc2cc(C(=O)NCc3ccccc3)ccc21 | . | . | . | -26% | . | -8%
O=C(Nc1c2c(nc3ccccc13)CCCC2)c1ccccc1F | -15% | 6% | -5% | ? | 2 | -24%
COc1ccc(-c2nc3ccc(Cl)cn3c2Cc2cccc(F)c2)cc1OC | . | . | . | 21µM* | 0 | 23µM*
Cc1ccc(S(=O)(=O)N(Cc2ccccc2)Cc2ccco2)cc1 | ? | -3% | 1% | ? | 2 | 9.2µM*
Cc1cc(Cl)c(OCCCNCc2ccccc2)c(Br)c1 | 2% | -15% | -11% | 18µM* | ? | ?
CCCn1c(=NC(=O)CS(=O)(=O)c2ccccc2)sc2cc(S(C)(=O)=O)ccc21 | . | . | -12% | -2% | -1 | 3%
C#CCn1cc(Cl)cc(C(=O)Nc2ccccc2)c1=O | 5% | 21% | ? | -10% | 6 | 3%
O=C(C1CC1)N1CCc2cc(S(=O)(=O)N(CCO)Cc3ccccc3)ccc21 | ? | ? | ? | 23µM* | -8 | ?
O=C(NC(=O)N1CCN(c2cccc(Cl)c2)CC1)c1ccccc1 | -1%[0.365 µM] | 1% | -2% | 0% | 0 | 0%
SMILES | VP16 counter | RORgamma inh | ELG1 DNA repair | DT40 TDP1 no CPT | IL-1B inflam inh | DT40 TDP1 CPT
CCOc1ccc2nc(N=NC3=C(O)CC(C)(C)CC3=O)sc2c1 | 3% | 2.2µM* | ? | 4.1µM* | 214 | 3.7µM*
Cc1ccc(-c2nc3ccccc3o2)cc1NC(=O)COc1ccccc1C | . | . | . | 4% | . | -8%
Cc1ccc(S(=O)(=O)N(C)CCCN(C)c2nc(-c3cccs3)nc3ccccc23)cc1 | . | . | . | 11µM* | . | 16µM*
COc1ccc(N(CC(=O)N2CCN(c3cccc(C)c3C)CC2)S(=O)(=O)c2c(C)noc2C)cc1 | 1% | 7% | -10% | 16µM* | -28 | 21µM*
CC1CCCC(NC(=O)C2N(CCCN3CCCC3)C(=O)C3C(C(=O)Nc4ccc(Cl)cc4)C4C=CC32O4)C1C (stereo unspecified) | 16% | -20% | -8% | ? | -65* | -22%
COc1ccc(OC)c(NC(=O)CN2C(=O)COc3ccc(S(=O)(=O)N4CCCC4)cc32)c1 | -3% | 1% | -8% | ? | -1 | ?
Cc1nccn1CCN(C)Cc1cn(Cc2ccccc2)nc1-c1ccc2c(c1)OCO2 | 2% | -26% | 9% | ? | -10 | ?
Cc1ccc(-c2cc(C(=O)NCc3ccco3)c3ccccc3n2)s1 | ? | ? | -13% | ? | -23 | ?
CCOc1ccccc1/C=N\Nc1cnn(Cc2ccccc2)c(=O)c1Cl | 5% | 37% | ? | ? | ? | 23µM*
C/C(=N\NC(=S)NC1CCCCC1)c1ccccc1 | ? | ? | ? | 29µM* | 19 | ?
CC[C@@H](C)[C@@H]1CN([C@@H](C)CN2CCC[C@H]2CN2C(N)=NC[C@H]2CC(C)C)C(=N)N1CCc1ccc(Cl)c(Cl)c1 | . | . | 12% | ? | ? | ?
CN(Cc1cnccn1)Cc1cn(Cc2ccccc2)nc1-c1ccc2c(c1)OCO2 | 3% | 28% | -2% | -2% | 30 | 10%
C=CCC[C@H](Cc1ccc(F)cc1)C(=O)OC[C@@H](Cc1c[nH]c2ccccc12)NC(=O)[C@H](CC=C)CC(=O)N(CCO)Cc1ccccc1 | . | . | 16µM* | ? | ? | 18µM*
Cc1ccc(C(=O)Nc2nnc(SCc3cc(=O)c4c(C)ccc(C)c4[nH]3)s2)cc1 | . | . | . | 10µM* | . | 18µM*
Cc1ccc(-c2noc(C3CCCN(S(=O)(=O)c4ccc5ccccc5c4)C3)n2)o1 (stereo unspecified) | -8% | 28% | -14% | -24% | ? | ?
